# Compounds with a hit are over-represented: about 1.8% of the library has one in this group of screens.
# Myeloid diff MLP – compounds promoting myeloid differentiation; 360,000 tested, 1% active; calls only at 10 µM; ER-HoxA9 myeloid progenitors, lysozyme-GFP differentiation, flow cytometry;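 active = normalized GFP-positive differentiation at or above the plate's own cutoff, the solvent-only control mean plus 3 SD; inconclusive = no clear call, values can overlap the other calls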;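 note: cells exposed to compound for four days before flow analysis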
# RPL19A TOR yeast – yeast TOR pathway RPL19A-GFP modulation; 330,000 tested, 0.3% active; percent response vs DMSO, % at 10 µM; S. cerevisiae RPL19A-GFP strain, flow cytometry, 3 h; active compounds read low;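 active = percent response vs DMSO below 50%; inconclusive = fewer than 70 events counted for the yeast strain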;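 note: median channel GFP fluorescence of the barcoded RPL19A-GFP strain; lower means less RPL19A-GFP as with rapamycin TOR inhibition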
# MEP2 TOR yeast – modulators of TOR pathway MEP2-GFP in S. cerevisiae; S. cerevisiae MEP2-GFP strain, flow cytometry GFP, 3 h; 100% = DMSO control level; GFP response vs DMSO, % at 10 µM; 330,000 tested, 0.51% active;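 active = GFP response versus DMSO above a set limit, roughly screen mean plus 3 SD, cut at about 180% in these data; inconclusive = fewer than 70 cells counted for a yeast strain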;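 note: median GFP fluorescence of the barcode-gated MEP2-GFP cells per well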
# LAP4 TOR yeast – modulators of TOR pathway LAP4-GFP in S. cerevisiae; GFP response vs DMSO, % at 10 µM; S. cerevisiae LAP4-GFP multiplex, flow cytometry GFP, 3 h; median GFP as percent of DMSO wells; 320,000 tested, 0.34% active;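 active = GFP response vs DMSO above a set limit, about the screen mean plus 3 SD, cut at about 150% in these data; inconclusive = under 70 cell events counted for the yeast strain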
# AGP1 TOR yeast – yeast TOR pathway AGP1-GFP modulation; S. cerevisiae AGP1-GFP multiplex flow cytometry, 3 h; GFP as percent of DMSO wells; GFP response vs DMSO, % at 10 µM; 320,000 tested, 0.02% active; AID 2066;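 active = GFP response relative to DMSO above a set limit, near screen average plus 3 SD, cut at about 150% in these data; inconclusive = fewer than 70 cells counted for the yeast strain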;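 note: median GFP channel fluorescence of the gated AGP1 strain per well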
# CIT2 TOR yeast – alters CIT2-GFP fluorescence in TOR pathway yeast screen. S. cerevisiae CIT2-GFP strain, flow cytometry, 3 h; 100 means same as DMSO wells. GFP response vs DMSO, % at 10 µM. 320,000 tested, 0.065% active;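 active = GFP response relative to DMSO above a set limit, near the screen mean plus 3 SD, cut at about 150% in these data; inconclusive = Fewer than 70 cells measured for a yeast strain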;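 note: ratio of well median GFP fluorescence to mean of DMSO wells on the plate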
# A number is an active result; n = inactive; u = inconclusive; x = no result given; + = active, no number; [ ] = remark or other dose.
SMILES,Myeloid diff MLP,RPL19A TOR yeast,MEP2 TOR yeast,LAP4 TOR yeast,AGP1 TOR yeast,CIT2 TOR yeast
CCN(CC)S(=O)(=O)c1cc(C(=O)O)ccc1Cl,n,n,n,n,n,n
Cc1cccn2c(=O)c3cc(C(=O)NCCN4CCOCC4)c(=N)n(CCc4ccccc4)c3nc12,x,47[may fluoresce violet],210[may fluoresce violet],n,n,u
COc1cc(-c2cc(-c3ccccc3)nc(SCC(=O)Nc3nccs3)c2C#N)cc(OC)c1OC,+,n,n,n,n,n
N#Cc1ccc(-c2cccnc2)nc1SCC(=O)c1ccccc1,+,n,n,n,n,n
Cc1cc(C)c(OCCn2ccnc2)c(C)c1,n,n,n,n,n,n
COc1ccc(C(CNC(=O)c2cccc(S(=O)(=O)NCc3ccccc3)c2)N2CCOCC2)cc1 (configuration not stated),x,n,n,n,n,n
Cc1ccc(-n2nc3c([n+]2[O-])CCc2c-3no[n+]2[O-])cc1,+,n,n,n,n,n
Nc1nonc1-n1nnc(C(=O)N/N=C/c2ccccc2Cl)c1COc1ccc(F)cc1,n,n,n,n,n,n
CSc1ccc(-c2cc(=O)c3ccccc3o2)cc1,n,n,n,170.0,n,n
O=C(NCCCSc1ccccc1)c1cc(Br)ccc1O,n,n,n,154,n,n
COc1ccc(/C=C/C(=O)C2CC2)cc1COc1c(C)cccc1C,n,41.6[may fluoresce violet],n,n,u,u
CCCN1C(=O)/C(=C2/C=Cc3ccccc3N2CC)SC1=S,+,n,n,n,n,n
N#Cc1ccccc1Cn1cc(/C=N/Nc2ccc([N+](=O)[O-])cn2)c2ccccc21,+,n,n,n,n,n
CCN(CC)S(=O)(=O)c1cc(C(=O)OC)ccc1Cl,n,n,n,n,n,n
O=[N+]([O-])c1ccc2c(c1)ncn2CCc1ccccc1,n,n,n,n,n,n
CN(C)CCN1CCN(C2CN(Cc3cn(Cc4cccc(C(F)(F)F)c4)nn3)S(=O)(=O)C2)CC1 (configuration not stated),n,x,x,x,x,x
O=C(/C=C/c1ccc2ccccc2n1)c1cc(Cl)ccc1O,+,n,n,n,n,n
O=C(Nc1ccc(Cl)cc1)Nc1ccc2c(c1)N1CCN=C1S2,+,n,n,n,n,n
COc1ccc(Cn2cc3c(-c4ccc(F)cc4)nnc-3c3cc(OC)c(OC)cc32)cc1,+,n,n,n,n,n
N#CCC(=O)Nc1ccc(C(=O)NCC(c2ccco2)N2CCCCC2)cc1 (configuration not stated),+,n,n,n,n,n
CCCOC(=O)c1ccc(NC(=O)CC(C)(C)C)cc1,n,n,n,n,n,n
CCOC(=O)C(Cc1cc(C(C)=O)ccc1OCC)C(=O)OCC,n,n,n,n,n,n
CN1/C(=C/C(=O)c2nc(S(C)(=O)=O)ncc2Cl)C(C)(C)c2ccccc21,x,n,n,n,n,n
CCC(C)NC(=O)Cn1c(=O)n(-c2ccccc2)c(=O)c2ccc(C(=O)NCc3ccco3)cc21 (configuration not stated),n,n,n,n,n,n
COc1ccc(N2CCN(C(=O)C3CCN(S(=O)(=O)c4ccccc4)CC3)CC2)cc1,n,n,+[may fluoresce green],+[may fluoresce green],248.8[may fluoresce green],896.0[may fluoresce green]
SMILES,Myeloid diff MLP,RPL19A TOR yeast,MEP2 TOR yeast,LAP4 TOR yeast,AGP1 TOR yeast,CIT2 TOR yeast
CC(=O)Nc1cc(-c2ccccc2N(C)C)cn2c(-c3cccc(C(F)(F)F)c3)cnc12,+,x,x,x,x,x
CC1C2=C(CC(C)(C)CC2=O)NC2=C1C(=O)CC(C)(C)C2,n,43[may fluoresce violet],n,n,n,u
C(#Cc1ccccc1)C[N+]1(CC#Cc2cccc3ccccc23)CCCC1,n,n,n,n,n,n
C=CCOc1ccc(C2C(C#N)=C(N)N(Nc3ccccc3)C3=C2C(=O)CC(C)(C)C3)cc1OC (configuration not stated),n,n,n,n,n,n
CCOC(=O)c1ccc(-n2c(N)c(C(=O)NCC3CCCO3)sc2=S)cc1 (configuration not stated),n,n,n,n,n,n
COc1ccc2cnn(CCOc3ccccc3)c(=O)c2c1OC,n,n,n,n,n,n
Cc1noc2ncnc(Sc3ccc(Br)cc3)c12,n,n,n,163,n,n
COCCCNc1ncnc2c1nc1n2CCCC1,n,n,n,n,n,n
Cc1ccc(OCC(=O)OCC(=O)NC2CCCC2)cc1C,n,n,n,n,n,n
CSc1nc(N2CCN(c3ccccc3Cl)CC2)c2ccccc2n1,n,n,n,154,n,n
c1ccc2c(Nc3nc4c(s3)CCCC4)cccc2c1,n,n,n,n,n,n
Cc1cc(C)nc(NS(=O)(=O)c2ccc(N3C(=O)C4CC=C(Cl)CC4C3=O)cc2)n1 (configuration not stated),n,12[may fluoresce violet],u,u,u,u
O=C(COc1ccc(Br)cc1)Nc1ccc(-c2nnc(-c3ccco3)o2)cc1,n,48.5[may fluoresce violet],177.0[may fluoresce violet],n,n,u
CC(NC(=O)c1cccs1)C(c1cccs1)N1CCN(Cc2ccccc2)CC1 (configuration not stated),n,n,n,n,n,n
CCCC[n+]1c2ccccc2cc2ccccc21,n,n,234[may fluoresce violet],n,n,u
COC(=O)Oc1ccc(/C=N/NC(=O)CSCc2ccc(Cl)cc2)cc1OC,n,n,n,n,n,n
N#CC1=C(N)SC(N)=C(C#N)C1CCc1ccccc1,+,n,n,n,n,n
C=CCN1C(=O)/C(=C\C=C2\N(C)c3ccccc3C2(C)C)SC1=S,+,n,n,n,n,n
O=C(CCC(=O)Nc1ccccc1)NNC(=O)CCc1ccccc1,n,n,n,n,n,n
C#CCSc1n[nH]c(-c2ccco2)n1,+,n,n,n,n,n
O=S(=O)(c1ccc(N2CCCC2)cc1)C(F)(F)F,+,n,n,n,n,n
O=C(CSc1nnnn1-c1ccccc1)NCc1cccs1,+,n,n,n,n,n
NC(=O)c1ccc(SCC(=O)OCC(=O)N2CCCCC2)c([N+](=O)[O-])c1,n,n,n,n,n,n
CCCn1c(=O)c2ccccc2n2c(SC(C)C(N)=O)nnc12 (configuration not stated),n,33[may fluoresce violet],198[may fluoresce violet],n,u,u
COC(=O)C(=O)C/C(=N/Nc1ncnc2ccccc12)c1ccc(Cl)cc1,+,n,n,n,n,n
Cc1nc(Nc2ccc(S(=O)(=O)N3CCCCC3C)cc2)c2nnn(Cc3ccccc3)c2n1 (configuration not stated),+,n,n,n,n,n
O=C(CCS(=O)(=O)c1ccc(F)cc1)N1CCOCC1,n,n,528[may fluoresce violet],n,n,u
CN1OC[C@@H]2CN(S(=O)(=O)c3cc(Cl)cc(Cl)c3)[C@H](c3ccc(-c4ccc(C#N)cc4)cc3)C[C@@H]21,n,x,x,x,x,x
CC(C)(C)n1ncc2c(=O)n(CC(=O)NCc3ccc(F)cc3)cnc21,+,n,n,n,n,n
COc1cc(C(=O)OC(C)c2ccc(F)cc2)ccc1OCC(=O)N1CCOCC1 (configuration not stated),n,n,n,n,n,n

# Screening data: PubChem BioAssay, NMMLSC
